Source: PubChem BioAssay
Several values for one entry are separate records, joined by “and”; a condition that tells them apart may be missing. Equal values may be shown once. Records with an inconclusive call do not appear. Activity calls are given as the source filed them. Unless noted, no stated cut-off is given here; in the data, active means inhibition above about 80%; inactive means the rest.

How the values were obtained:
[1] = growth inhibition of DIPG glioma cells, dose response, cell-based, SU-DIPG-XVII, MIPE5.0, CellTiter-Glo, qHTS (AID 1347060; cut-off not given, nearly all actives have AC50 up to about 26 µM;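 on AC50: cells exposed to compound for 48 hours before viability readout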); details: SU-DIPG-XVII viability, CellTiter-Glo ATP luminescence
[2] = growth inhibition of DIPG glioma cells, dose response, cell-based, SU-DIPG-XIII, MIPE4.0, CellTiter-Glo, qHTS (AID 1347061; cut-off not given, nearly all actives have AC50 up to about 37 µM;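 further: cells exposed to compound for 48 hours before readout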); details: SU-DIPG-XIII viability, CellTiter-Glo ATP luminescence
[3] = growth inhibition of DIPG glioma cells, dose response, cell-based, JHH-DIPG-1, MIPE4.0, CellTiter-Glo, qHTS (AID 1347062; cut-off not given, nearly all actives have AC50 up to about 27 µM;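 on AC50: cells exposed to compound for two days before readout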); details: JHH-DIPG-1 viability, CellTiter-Glo ATP luminescence
[4] = growth inhibition of DIPG glioma cells, dose response, cell-based, SU-DIPG-IV, MIPE4.0, CellTiter-Glo, qHTS (AID 1347063; cut-off not given, nearly all actives have AC50 up to about 30 µM;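 further: compound exposure lasted 48 hours before the viability readout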); details: SU-DIPG-IV viability, CellTiter-Glo ATP luminescence
[5] = growth inhibition of DIPG glioma cells, dose response, cell-based, SU-DIPG-XIII, MIPE5.0, CellTiter-Glo, qHTS (AID 1347064; cut-off not given, nearly all actives have AC50 up to about 23 µM;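 on AC50: cells exposed to compound for 48 hours before the viability read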); details: SU-DIPG-XIII viability, CellTiter-Glo ATP luminescence
[6] = viability loss in pontine glioma line – cell-based, SU-DIPG-XXV, MIPE5.0, CellTiter-Glo, qHTS, dose response (AID 1347065; cut-off not given, nearly all actives have AC50 up to about 26 µM;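 further: cells exposed to compound for 48 hours before ATP readout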); details: CellTiter-Glo ATP luminescence
[7] = JHH-DIPG-1 glioma cell viability, MIPE5.0 library, CellTiter-Glo luminescence, qHTS (AID 1347067; cut-off not given, nearly all actives have AC50 up to about 26 µM;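 further: cells exposed to compound for 48 hours before readout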); details: JHH-DIPG-1 glioma viability, CellTiter-Glo ATP luminescence
[8] = sensitizers of A549 cells to miR-34 induction, primary screen, imaging, A549 dox-inducible miR-34, nuclei and caspase counts (AID 1347080;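 active means compounds whose cell count with miR-34 switched on is under 0.7 times the count with it off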); details: A549 miR-34 inducible, Hoechst nuclei count, 48 h
[9] = survival rescue of mitochondrial mutant cells in low glucose, primary screen, MELAS cybrids, Rieske KO mouse fibroblasts, CellTiter-Glo (AID 1508586;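 active means mean z-score across replicates of 1.96 or higher in either the MELAS or the Rieske mutant cell line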;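 further: z relative to plate mean and SD of compound and empty wells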)
[10] = LFS_MB_P medulloblastoma growth inhibition, cell-based, chromothripsis tumors, cisplatin or BGB combos (AID 1671449); details: LFS_MB_P medulloblastoma cells;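 further: cells exposed for 96 hours; 0% = vehicle DMSO and 100% = killing by high DMSO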
[11] = HDN33 neuroblastoma growth inhibition, cell-based, chromothripsis tumors, cisplatin or BGB combos (AID 1671450); details: HDN33 neuroblastoma cells, stronger effect = higher value;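 further: cells exposed to compound for four days; 0% = vehicle DMSO and 100% = cell killing by high DMSO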
[12] = ICB984 medulloblastoma cell growth inhibition, synergistic combos for chromothripsis tumors, cisplatin or BGB combos (AID 1671451; call rule not given here;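 further: cells exposed for 96 hours before readout; 0% = vehicle DMSO and 100% = killing by high DMSO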); details: ICB984 medulloblastoma cells, drug combinations, stronger effect = higher value
[13] = HTB85 osteosarcoma cell growth inhibition, synergistic combos for chromothripsis tumors, BGB or cisplatin IC20 combos (AID 1671453); details: HTB85 osteosarcoma cells, drug combinations, stronger effect = higher value;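 further: cells exposed for 96 hours before readout; 0% = vehicle DMSO and 100% = high DMSO killing control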
[14] = MDA-MB-436 breast carcinoma cell growth inhibition, synergistic combos for chromothripsis tumors, BGB or cisplatin combos (AID 1671458; call rule not given here;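 further: cells exposed for 96 hours; 0% = vehicle DMSO and 100% = killing by high DMSO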); details: MDA-MB-436 breast carcinoma growth inhibition, drug combinations, stronger effect = higher value
[15] = growth inhibition of BT084 medulloblastoma cells, cell-based, ICGC_MB145, cisplatin and BGB IC40 combos (AID 1671461); details: drug combinations, stronger effect = higher value;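 further: cells exposed to drugs for 96 hours; 0% = vehicle DMSO and 100% = high DMSO full killing control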
[16] = growth inhibition of RCMB18 medulloblastoma cells, cell-based, cisplatin and BGB IC40 combos (AID 1671462); details: stronger effect = higher value;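 further: cells exposed to compound for four days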
[17] = SU-DIPG-VI glioma cell viability, MIPE4.0 library, CellTiter-Glo luminescence, qHTS (AID 1347066; cut-off not given, nearly all actives have AC50 up to about 30 µM;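 further: cells exposed to compound for 48 hours before readout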); details: CellTiter-Glo ATP luminescence
[18] = SU-DIPG-XXV glioma cell viability, MIPE5.0 library, qHTS (AID 1347068; cut-off not given, nearly all actives have IC50 up to about 30 µM)

What does the source list for `O=C(CCCCCCNC(=O)c1cnc(N(c2ccccc2)c2ccccc2)nc1)NO`?
AC50 [1]: 7.42 µM (active); AC50 [2]: 23.5 µM (active); AC50 [3]: 7.43 µM (active); AC50 [4]: 5.9 µM (active); AC50 [5]: 4.17 µM (active); AC50 [6]: 7.42 µM (active); AC50 [7]: 8.33 µM (active); fold change ([8]; stronger effect = lower value, cell number ratio, induced over uninduced): 0.909 (inactive); fold change ([8]; measured here: relative caspase fold change +Dox/-Dox): 0.469; cell count ([8]; measured here: total cells with miR-34 induction, stronger effect = lower value): 4500; cell count ([8]; measured here: total cells without miR-34 induction): 4950; z-score ([9]; MELAS cybrid survival, CellTiter-Glo 48 h, stronger effect = higher value): -0.658 (inactive); z-score ([9]; Rieske KO mouse fibroblast survival, CellTiter-Glo 72 h): 0.218; inhibition ([10]; at 0.5 µM, stronger effect = higher value): -14.5% (inactive) and -5.58% (inactive); inhibition ([10]; measured here: combination with BGB IC20, at 0.005 µM): -18.6% and -24.1%; inhibition ([10]; measured here: combination with BGB IC40, at 0.005 µM): -32.2% and -65.4%; inhibition ([10]; measured here: combination with BGB IC40, at 0.05 µM): -41.9% and -39.4%; inhibition ([10]; measured here: combination with cisplatin, at 0.5 µM, stronger effect = higher value): -7.65% and 15.8%; inhibition ([10]; measured here: combination with cisplatin, at 5 µM, stronger effect = higher value): 98.3% and 80%; inhibition ([11]; BGB combo, at 5 µM): 42.2% and -4.91%; inhibition ([11]; at 0.5 µM): -11.3% (inactive) and -31.5% (inactive); inhibition ([11]; cisplatin combo, at 5 µM): 48.9% and 1.35%; inhibition ([11]; measured here: with BGB IC20 combination, at 0.5 µM): -15.6% and -44.2%; inhibition ([11]; measured here: with cisplatin IC20 combination, at 0.5 µM): -0.181% and -16.9%; inhibition ([11]; single agent, at 5 µM): 58.6% and 19.5%; inhibition ([12]; BGB IC20 combo, at 0.005 µM): -1.95% and -4.3%; inhibition ([12]; BGB IC40 combo, at 0.005 µM): -29.2% and -32%; inhibition ([12]; BGB IC40 combo, at 0.05 µM): 25.2% and 28%; inhibition ([12]; at 0.5 µM): -12.7% (inactive) and -20.3% (inactive); inhibition ([12]; cisplatin combo, at 0.05 µM): 22.5% and 24.5%; inhibition ([12]; cisplatin combo, at 0.5 µM): -4.11% and -25.4%; inhibition ([12]; cisplatin combo, at 5 µM): -33% and -20%; inhibition ([12]; measured here: 5 uM single agent, at 5 µM): -20.1% and -35.8%; inhibition ([13]; at 0.5 µM): -4.93% (inactive) and -17.7% (inactive); inhibition ([13]; measured here: with BGB IC20, at 0.5 µM): -15.5% and -21.9%; inhibition ([13]; measured here: with BGB IC20, at 5 µM): 46.8% and 4.12%; inhibition ([13]; measured here: with cisplatin IC20, at 0.5 µM): 14.2% and -10.7%; inhibition ([13]; measured here: with cisplatin IC20, at 5 µM): 38.8% and 48.3%; inhibition ([13]; single agent, at 5 µM): 42.9% and 23.4%; inhibition ([14]; at 0.5 µM): -21.3% (inactive) and -18.7% (inactive); inhibition ([14]; measured here: BGB combination, at 0.5 µM): -26.1% and -14.4%; inhibition ([14]; measured here: BGB combination, at 5 µM): 12.3% and 1.72%; inhibition ([14]; measured here: cisplatin combination, at 0.5 µM): -29.8% and -32%; inhibition ([14]; measured here: cisplatin combination, at 5 µM): 9.34% and 4.42%; inhibition ([15]; at 0.5 µM): 0.96% (inactive) and 10.8% (inactive); inhibition ([15]; cisplatin combination, at 0.5 µM): -4.86% and 4.91%; inhibition ([15]; cisplatin combination, at 5 µM): 90.9% and 41.3%; inhibition ([15]; measured here: BGB IC40 combination 0.05 uM, at 0.05 µM): -52.6% and -17.2%; inhibition ([15]; single agent, at 5 µM): 58% and 51.4%; inhibition ([16]; at 0.5 µM): -4.02% (inactive) and 5.89% (inactive); inhibition ([16]; cisplatin combo, at 5 µM): 58% and 24.2%; inhibition ([16]; measured here: BGB IC40 combination, at 0.05 µM): -5.21% and -9.76%; inhibition ([16]; measured here: combination with cisplatin, at 0.5 µM): 7.09% and 6.01%; inhibition ([16]; single agent, at 5 µM): 36.2% and 26.2%

What does the source list for `C[Se]CCC(N)C(=O)O` (configuration not stated)?
outcome [1]: inactive; outcome [2]: inactive; outcome [3]: inactive; outcome [4]: inactive; outcome [5]: inactive; outcome [17]: inactive; outcome [7]: inactive; outcome [18]: inactive
